The panel holds about 83,000 compounds, 20% with a hit somewhere; the sample as a whole holds those more often.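 Negative percent growth values reflect cell death: -40 means 40% of the cells present at the start died, and -100 means all died.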 Unmarked numbers belong to inactive results. Calls of active or inactive are those of the source. How the source made its calls: active means growth percent below 10; inactive means the rest.
test system: SF-539 CNS; assay: NCI-60 one-dose screen, 48 h (100 = growth as untreated, 0 = no growth, -100 = all killed); conditions: 10 µM unless noted

SMILES	growth
CCC(C)(C)c1ccc(OCCCCN2CCN(c3ccncc3)CC2)cc1	-36% (active)
COc1ccc(C(=O)/C=C/c2ccc(Oc3nc(Nc4ccc(F)cc4)nc(N(C)C)n3)c(OC)c2)cc1	26.8%
S=c1c2ccccc2nc2n1CCc1c-2[nH]c2ccccc12	43.4%
CCOC(=O)COc1c(OC)c(OC)cc2oc(-c3cccc(C(=O)Nc4ccc(Cl)cc4)c3)cc(=O)c12	59.8%

test system: UACC-257 melanoma; assay: as above; conditions: 10 µM unless noted

SMILES	growth
C/C(=N\N=C1/C(=O)Nc2ccc(Cl)cc21)c1ccc2c(c1)Nc1ccccc1S2	10.1%
CCCSc1nc(NCCc2c[nH]c3ccccc23)c(C#N)c(-c2ccc(F)cc2)n1	74.6%
COc1cc(C2CC(c3cc(OC)c(OC)c(OC)c3)=NN2C(C)=O)ccc1OCc1ccccc1 (centres undefined)	48.8%
Cc1cc2c(cc1Cl)C(=O)/C(=C/c1ccccc1)O2	36.1%
COc1ccc2[nH]cc(-c3nc(N)nnc3-c3cn(C)c4ncccc34)c2c1	72.9%
Cc1ccc(C(=O)CSc2nc3ccc(F)cc3c(=O)n2-c2ccc(Cl)cc2)cc1	70.4%
CCCCSc1nc(NCCc2c[nH]c3ccccc23)c(C#N)c(-c2ccccc2)n1	81.4%
Cn1cc(-c2nc(N)nnc2-c2c[nH]c3ccc(Br)cc23)c2cccnc21	81.3%
CN(C)CCOc1ccc(C(=O)C2[C@H](c3ccc(Cl)cc3)[C@@H](c3ccccc3)NC23C(=O)Nc2ccc(Br)cc23)cc1 (some centres undefined)	53.8%
CN1CCN(/C(=N\c2sc(-c3ccccc3)nc2-c2ccccc2)c2ccccc2)CC1	77.4%
CCCSc1nc(NCCc2c[nH]c3ccccc23)c(C#N)c(-c2ccccc2)n1	100%
CCN(CC)c1ccnc(CNCCSC(c2ccccc2)(c2ccccc2)c2ccc(OC)cc2)c1	-45.3% (active)
COc1cc2oc(-c3cccc(C(=O)Nc4cccc([N+](=O)[O-])c4)c3)cc(=O)c2c(OC)c1OC	31.7%
O=C(COc1ccc(NC(=O)Nc2ccc(Cl)c(Cl)c2)cc1)N=Nc1c(O)[nH]c2ccc([N+](=O)[O-])cc12	67.6%
COc1cc(-c2nc3cc(Cl)c(Cl)cc3[nH]2)ccc1OCc1nnc(-c2cccs2)o1	61.2%
CCCCCCCCc1ccc(C(=O)Nc2ccc(C)cc2C(=O)O)cc1C	95%
CCOP(=O)(OCCCl)c1nc(-c2ccc(C)cc2)oc1NCc1ccccc1 (centres undefined)	92.6%
NS(=O)(=O)c1ccc(N=Nc2c(O)n(CC(=O)Nc3ccccc3)c3ccccc23)cc1	61.5%
CC1(C)CC[C@]2(C(=O)Nc3ccccc3)CC[C@]3(C)C(=CCC4[C@@]5(C)C[C@@H](O)[C@H](O)[C@@](C)(CO)C5CC[C@]43C)C2C1 (some centres undefined)	65.6%
COc1ccccc1C(=O)NN1C(=O)/C(=C/C2=Cc3ccccc3OC2)SC1=S	108%
COc1ccc(NC(=O)[C@H](CO)NC(=O)OC(C)(C)C)cc1C(=O)Nc1cccc(C2CC(=O)c3c(cc(OC)c(OC)c3OC)O2)c1 (some centres undefined)	75.3%
COc1ccc(C2(SCCNCc3cc(N(C)C)ccn3)c3ccccc3C=Cc3ccccc32)cc1	41.1%
COc1ccc2[nH]c(O)c(N=NC(=O)COc3ccc(NC(=O)Nc4ccccc4)cc3)c2c1	63.9%
COc1cc(/C=C/C(=O)c2ccc(C)cc2)ccc1Oc1nc(Nc2ccc(F)cc2)nc(N(C)C)n1	41.3%
CCN(CC)CCOc1ccc(Nc2ncc3cc(-c4ccc(O)c(C#N)c4)c(=O)n(C)c3n2)cc1	101%
CC(/C=C1\SC(=S)N(CCCC(=O)NC(CC(C)C)C(=O)O)C1=O)=C\c1ccccc1 (centres undefined)	104%
COc1cc2c(c(OC)c1OC)C(=O)CC(c1cccc(NC(=O)c3cc(N)ccc3Cl)c1)O2 (centres undefined)	64.9%
CC(=O)OC[C@@]1(C)C2CC[C@]3(C)C(CC=C4C5CC(C)(C)CC[C@]5(C(=O)Nc5cccc(C)c5)CC[C@]43C)[C@@]2(C)C[C@@H](OC(C)=O)[C@@H]1OC(C)=O (some centres undefined)	24.7%
CCCCc1c(Nn2cnnn2)no[n+]1[O-]	68.5%
CC(C)Sc1nc(NCCc2c[nH]c3ccccc23)c(C#N)c(-c2ccc(F)cc2)n1	90.2%
